From PubChem BioAssay AID485364 (National Center for Advancing Translational Sciences (NCATS), 2010)
Screen size: about 360,000 compounds; about 11,000 (3.1%) were called active. Another 4% or so got no clear call; they are omitted. The full list was thinned out, with actives kept by preference. A number with no mark means an inactive call. Calls follow the shape of the dose curve; as a rule, active = well fitted inhibition curve with a large enough effect; inconclusive = small, poorly fitted or top-dose-only effect; inactive = no such curve, though single readings can be large or run the other way.

target: Schistosoma mansoni thioredoxin glutathione reductase (TGR) (UniProt Q962Y6); assay: qHTS Assay for the Inhibitors of Schistosoma Mansoni Peroxiredoxins; conditions: purified TGR, DTNB reduction, TNB absorbance 405 nm; series mostly up to 114 µM; activity change, negative = inhibition: at the top concentration; also: nearly all actives have a fitted effect of over 60% in size
Outline: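 Kinetic colorimetric format: TGR-catalysed, NADPH-driven DTNB reduction monitored via TNB absorbance. Enzyme dispensed at 20 nM; compound exposure 15 min at room temperature before reaction start.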
% is scaled to controls: 0 for no effect and ±100 for the full control effect; potency is read from the fitted curve at half-maximal effect.

Row | Compound | activity change, negative = inhibition [%] | Potency
1 | COc1cccc(-c2nc(CS(=O)(=O)CC(=O)N3CCN(c4cc(C)ccc4C)CC3)c(C)o2)c1 | -0.431 | 
2 | CCc1cc(C(c2ccccc2OC)N2CCOCC2)c(NC(=O)c2ccccc2)s1 (stereo not drawn) |  | 20 µM (active)
3 | Cc1ccc(NC(=O)CN2C(=O)CC(C)Sc3ccccc32)c(C)c1 (stereo not drawn) | -3.82 | 
4 | CCNCCC(=O)N1c2ccccc2Sc2ccc(NC(=O)OCC)cc21 | -0.642 | 
5 | NC(=O)CCN1CCN(S(=O)(=O)/C=C/c2ccccc2)CC1 | -0.515 | 
6 | CCOc1ccc(S(=O)(=O)c2cn(Cc3ccc(OC)cc3)c3ccc(F)cc3c2=O)cc1 | -1.61 | 
7 | COc1ccc(C(CNC(=O)c2ccc(S(=O)(=O)Nc3ccccc3F)cc2)N(C)C)cc1 (stereo not drawn) | 0 | 
8 | Cc1ccc(Cl)cc1NC(=O)NC1COc2ccccc2C1 (stereo not drawn) | 2.72 | 
9 | CCCCC1=CC2=CC(=O)C(C)(OC(=O)CC)C(=O)C2=CN1CCCOC(C)C (stereo not drawn) | -25.2 | 
10 | Cc1ccc(NC(=O)c2ccc3[nH]c(C)cc(=O)c3c2)c(C)c1 | 0.821 | 
11 | COc1ccc(NC(=S)Nc2ccccc2Cl)cn1 |  | 20 µM (active)
12 | COc1ccc(CCNC(=O)c2nn(C)c3c2CSc2ccccc2-3)cc1OC | 5.29 | 
13 | CCOC(=O)C1CCCN(C(=O)Cn2ncc3c(C)n(Cc4ccc(F)cc4)c(C)c3c2=O)C1 (stereo not drawn) | -6.64 | 
14 | O=C(NC1CC(=O)N(c2ccccc2)C1)c1ccco1 (stereo not drawn) | 8.46 | 
15 | COc1ccccc1N1CCN(S(=O)(=O)CCNC(=O)COc2ccc(F)cc2)CC1 | -2.42 | 
16 | CC(=O)c1ccc(NC(=O)c2nc3nc(C)cc(C(F)F)n3n2)cc1 | -2.5 | 
17 | COc1cccc(N2C(=O)NC(=O)/C(=C\c3ccc([N+](=O)[O-])s3)C2=O)c1 |  | 8.91 µM (active)
18 | COc1cc(NS(=O)(=O)c2ccc(NC(=S)NC(=O)c3ccccc3)cc2)nc(OC)n1 |  | 20 µM (active)
19 | COc1ccc(CCNc2nc(-c3ccc(Cl)cc3)cc(C(F)(F)F)n2)cc1OC | 0.381 | 
20 | Cc1ccc2c(c1)-c1c(cnn1CC(=O)Nc1ccccc1C#N)CO2 | 2.81 | 
21 | CC(CN1CCOCC1)c1ccccc1 (stereo not drawn) | 2.37 | 
22 | Cc1cc(C)c2oc(-c3cccc(NC(=O)c4cccc(F)c4)c3C)nc2c1 | 1.22 | 
23 | CCOC(=O)N1CCN(C(c2cccnc2)c2ccc3cccnc3c2O)CC1 (stereo not drawn) |  | 0.316 µM (active)
24 | Cc1ccc(-n2c(SCC(=O)c3ccccc3)nc3c([nH]c4ccccc43)c2=O)cc1 | 6.85 | 
25 | CCOc1ccccc1N(CC)C(=O)Nc1cn(C)c(=O)c2ccccc12 | -2.07 | 

Row | Compound | activity change, negative = inhibition [%] | Potency
26 | COCCN(Cc1ccco1)C(=O)Cn1ncc2c([nH]c3ccccc32)c1=O | -24.7 | 
27 | Cn1nc(-c2ccccc2)c(CO)c1Sc1ccccc1 | -3.58 | 
28 | CCC1CCCCN1S(=O)(=O)c1ccc(NC(=O)c2cc(=O)c3ccccc3o2)cc1 (stereo not drawn) | 2.57 | 
29 | Cc1ccccc1-c1nc2scc(CCNC(=O)C(=O)Nc3ccc(F)cc3F)n2n1 | 0.0736 | 
30 | CC1CCCN(c2cc3c(cc2F)c(=O)c(S(=O)(=O)c2cccc(Cl)c2)cn3Cc2ccccc2)C1 (stereo not drawn) | -1.38 | 
31 | COc1cccc(-c2nc(S(=O)(=O)c3ccc(C)cc3)c(NCc3ccccc3)o2)c1 |  | 44.7 µM (active)
32 | CN1c2ccc(Cl)cc2-c2nc(SCC(=O)Nc3cc(F)ccc3F)ncc2S1(=O)=O | 0.619 | 
33 | COc1ccccc1N1CCN(C(CNC(=O)Oc2ccccc2)c2cccnc2)CC1 (stereo not drawn) | 0.19 | 
34 | COc1ccc(Cl)cc1NC(=O)CSc1nc(=O)[nH]c2c1CCCC2 | -13.1 | 
35 | Cc1ccc(-c2nc(CS(=O)(=O)CC(=O)NCc3ccc4c(c3)OCO4)c(C)o2)cc1 |  | 20 µM (active)
36 | Cc1cc(N)n(-c2ccc(S(=O)(=O)N3CCCC3)cc2[N+](=O)[O-])n1 |  | 50.1 µM (active)
37 | Cc1ccc2oc(=O)c3cnn(CC(=O)NCc4ccccc4Cl)c3c2c1 | -4.87 | 
38 | Cc1nc2sc3c(c2c(=O)n1NC(=O)CCl)CCCC3 |  | 39.8 µM (active)
39 | Cc1ccc(C(=O)NC(=S)Nc2ccccc2C)cc1 |  | 31.6 µM (active)
40 | Cc1oc2ncnc(N3CCOCC3)c2c1C(=O)NCCc1ccccc1 | 0.044 | 
41 | COc1cc(-n2c(C)nc3cc(C(=O)NCc4ccco4)ccc32)cc(OC)c1OC | 0.602 | 
42 | CC1CCN(S(=O)(=O)c2ccc3c(c2)N(CC(=O)NCc2ccccc2Cl)C(=O)CO3)CC1 | 4.2 | 
43 | O=S(=O)(c1ccc(Br)cc1)c1nc(-c2ccccc2)oc1NCc1cccnc1 | 2.3 | 
44 | COc1ccc(C(=O)COC(=O)CNC(=O)c2cccs2)cc1Br | -32.3 | 
45 | Cc1nc2ccn(Cc3cccnc3)c(=O)c2cc1C(=O)N1CCN(c2ccccc2F)CC1 | 8.3 | 
46 | NC1=NC(c2cc(F)cc(F)c2)n2c(nc3ccccc32)N1 (stereo not drawn) | -2.89 | 
47 | COc1cccc(OCC(=O)NNC(=O)c2cnccn2)c1 | 3.38 | 
48 | CCOc1ccc(C(C)NC(=O)CN2C(=O)NC3(CCCCC3)C2=O)cc1OCC (stereo not drawn) | 1.76 | 
49 | O=C(NNC(=S)Nc1ccc(Br)cc1Cl)c1ccco1 | -15.5 | 
50 | COc1ccccc1NC(=O)C1=C(C)Nc2nc(SCC(=O)c3ccc(C)cc3)nn2C1c1ccccc1C (stereo not drawn) | 7.49 | 

Row | Compound | activity change, negative = inhibition [%] | Potency
51 | CCCOc1ccc(NC(=O)CC2C(=O)N(C)C(=S)N2Cc2ccc3c(c2)OCO3)cc1 (stereo not drawn) | 6.8 | 
52 | Cc1c(Cl)cnc(NC(=O)COC(=O)c2ccc(S(=O)(=O)NCc3ccco3)cc2)c1Cl |  | 28.2 µM (active)
53 | O=C(C1CCN(Cc2ccc(Cl)cc2)CC1)N1CCN(Cc2ccc3c(c2)OCO3)CC1 | -1.17 | 
54 | COc1c(O)cc2oc(-c3ccc(O)c(O)c3)cc(=O)c2c1O |  | 39.8 µM (active)
55 | CCC(=O)N1CCc2cc(CNS(=O)(=O)c3ccc(Br)s3)ccc21 | 2.77 | 
56 | COc1ccc(Cl)cc1C(=O)NNC(=S)NC(=O)/C=C/c1ccco1 | -28.9 | 
57 | CCOC(=O)c1c(C)[nH]c(CCC(=O)NCCCN2CCN(c3cccc(Cl)c3)CC2)c1C | -6.57 | 
58 | O=C(NCc1ccccc1Cl)c1cccn1-c1nnc(N2CCCCC2)s1 | 2.19 | 
59 | CCc1cc(C(N)=O)c(NC(=O)c2ccc(OC)cc2)s1 | 3.99 | 
60 | CCOc1ccccc1CNC(=O)C1CCCN(S(=O)(=O)c2ccc3c(ccn3C)c2)C1 (stereo not drawn) | 2.74 | 
61 | Cc1ccc(S(=O)(=O)NCC(C)NS(C)(=O)=O)cc1 (stereo not drawn) | -8.27 | 
62 | COCCn1nnnc1C(c1cc2ccc(OC)cc2[nH]c1=O)N1CCc2ccccc2C1 (stereo not drawn) |  | 44.7 µM (active)
63 | Cc1cc(C)cc(NC(=O)CSc2nc(=O)n(CCN3CCOCC3)c3c2CCC3)c1 | 8.04 | 
64 | COc1cc(C(=O)Nc2ccc(OCc3cc(=O)n4cc(C)sc4n3)cc2)cc(OC)c1OC | -7.3 | 
65 | O=C(CN1CCN(S(=O)(=O)/C=C/c2ccccc2)CC1)NC(=O)NCc1ccco1 |  | 28.2 µM (active)
66 | COc1cc(NS(=O)(=O)c2ccc(NC(=S)NC(=O)c3ccc(Br)cc3)cc2)ncn1 |  | 17.8 µM (active)
67 | CCCCN1C(=O)c2[nH]nc(-c3ccccc3O)c2C1c1cccc(OCc2ccccc2)c1 (stereo not drawn) | 10.1 | 
68 | Cc1ccc(C(=O)Nc2ccc(OCc3cc(=O)n4c(C)csc4n3)cc2)cc1 | 0.173 | 
69 | O=C(NC(=S)Nc1cc(C(F)(F)F)ccc1N1CCOCC1)c1ccc(-c2cccc(Cl)c2)o1 | -12.5 | 
70 | CCOC(=O)N1CCc2c(sc3c2c(=O)n(Cc2ccccc2)c(=O)n3CC(=O)Nc2cccc(C)c2)C1 | -0.288 | 
71 | COC/C=C/C1=CC2=CC(=O)C(C)(OC(=O)CCC(=O)OC)C(=O)C2=CO1 (stereo not drawn) |  | 3.98 µM (active)
72 | CCOC(=O)C(NS(=O)(=O)c1ccc(C)cc1)(C(F)(F)F)P(=O)(OCC(C)C)OCC(C)C (stereo not drawn) |  | 22.4 µM (active)
73 | CCOc1cccc(CC(=O)N2CCc3c([nH]c4ccccc34)C2c2ccc(F)cc2)c1OCC (stereo not drawn) | 4.64 | 
74 | CCOC(=O)C1(C)NC(c2ccco2)C2C(=O)N(c3ccccc3)C(=O)C21 (stereo not drawn) | -3.96 | 
75 | Cc1ccc(S(=O)(=O)N(Cc2nc(-c3ccc(Cl)cc3)no2)C2CCCCC2)cc1 | 10.4 | 

Row | Compound | activity change, negative = inhibition [%] | Potency
76 | COc1ccc(OC)c(-c2nc(C(N)=O)c3c(n2)n(-c2ccc4c(c2)OCO4)c(=O)n3C)c1 | -0.826 | 
77 | COc1ccc(NC(=O)c2sc3nc[nH]c(=O)c3c2C)cc1 | -1.14 | 
78 | COc1ccc(CC(=O)Nc2nnc3n2CCS3)cc1OC | -0.169 | 
79 | CC(=O)c1ccc(S(=O)(=O)Nc2ccc(C(=O)NCC(c3ccccc3)N(C)C)cc2)cc1 (stereo not drawn) |  | 14.1 µM (active)
80 | CCOc1ccc(C(C)=O)cc1COC(=O)c1cnc(Cl)c(Cl)c1 | -19.2 | 
81 | O=C(NC(=S)Nc1ccc(S(=O)(=O)Nc2ncccn2)cc1)c1cccc(Br)c1 |  | 20 µM (active)
82 | O=C(Nc1ccc2nc(SCC(=O)N3CCCc4ccccc43)sc2c1)c1ccc(Cl)cc1 | 9.24 | 
83 | C/C=C\C=C\C(=O)N1CC2(CC(c3cccc(NC(=O)/C(C)=C\C)c3)=NO2)C[C@H]1C(N)=O (stereo partly drawn) |  | 7.94 µM (active)
84 | COc1cccc(CNCc2c(C(=O)O)n(Cc3ccc(C)cc3)c3cc(C)ccc23)c1OC | 5.78 | 
85 | COc1ccc(-c2noc(CSc3nc(C)cc(=O)[nH]3)n2)cc1OC | -0.744 | 
86 | CC(=O)Nc1ccc(NC(=O)CCCNC(=O)c2ccc(Cl)cc2)cc1 | -3.03 | 
87 | CC(=O)Nc1ccc(N2C(=O)C3C4C=CC(CC4)C3C2=O)cc1 (stereo not drawn) | -9.16 | 
88 | Cc1ccc(COC(=O)CN2C(=O)NC3(CCCC3)C2=O)cc1 | -26.1 | 
89 | CCCCCn1c(CCNC(=O)c2ccc(F)cc2)nc2ccccc21 | 0.666 | 
90 | CC(C)C12CN3CC(C(C)C)(CN(C1)C3c1ccc(OCc3ccccc3)cc1)C2=O (stereo not drawn) | 1.3 | 
91 | COc1ccccc1NC(=O)c1cc(Cl)nnc1Cl | -15.3 | 
92 | COc1ccc(-c2csc3ncnc(N4CCN(S(=O)(=O)c5ccccc5C#N)CC4)c23)cc1 | -8.78 | 
93 | Cc1oc2ncn(CC(C)C)c(=O)c2c1C(=O)N1CCN(c2ccccc2F)CC1 | 5.16 | 
94 | NC(=O)CSc1nc2c(oc3ccccc32)c(=O)n1Cc1ccccc1 | 5.1 | 
95 | O=C(NCCc1ccccc1)c1ccc2c(c1)N(Cc1ccccc1)C(=O)c1ccccc1S2(=O)=O | -6.43 | 
96 | COc1ccc(CCNCc2c(C(=O)O)c(C)n(Cc3cccc(C)c3)c2C)cc1OC | -2.69 | 
97 | Cc1ccc(CNS(=O)(=O)c2ccc(C(=O)N(C)C)s2)cc1 | 8.48 | 
98 | CC(NC(=O)CCc1cn(Cc2ccccc2Cl)c2ccccc12)c1ccccc1 (stereo not drawn) | 9.78 | 
